Reference: the supplement of paper PMC12532568
Counter-ions that a name gives are not always drawn.

tested on: Danio rerio larvae Tg(actc1b:ZsGreen-LC3), 3 dpf; test: LC3 puncta relative area vs vehicle, with NH4Cl (autophagic flux) (log2 fold change); higher = more autophagy; conditions: 10 µM; treatment time 16 h; NH4Cl: + 100 mM, 4 h
Protocol: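 Transgenic Tg(actc1b:ZsGreen-map1lc3) zebrafish larvae (2 dpf) were treated for 16 h with Tocris library compounds at 10 µM (n = 12 larvae per compound). Skeletal-muscle LC3 puncta area relative to body area was measured by high-content confocal imaging before and after 4 h of 100 mM NH4Cl (autophagic flux), normalised to vehicle (DMSO), and reported as log2 fold change.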

| SMILES | LC3 puncta (log2) |
| --- | --- |
| O=C1NCN(c2ccccc2)C12CCN(CC1COc3ccccc3O1)CC2 (stereo not given) [Spiroxatrine] | 0.649 |
| N[C@@H](Cn1oc(=O)[nH]c1=O)C(=O)O [L-Quisqualic acid] | 0.686 |
| c1ccc(CCCCN2CCC(c3ccccc3)CC2)cc1 [4-PPBP maleate] | 0.486 |
| NC(C(=O)O)c1nn[nH]n1 (racemic) [(RS)-(Tetrazol-5-yl)glycine] | 0.357 |
| Fc1ccc(C(OCCN2CCN(CCCc3ccccc3)CC2)c2ccc(F)cc2)cc1 | 0.781 |
| NCC(CS(=O)(=O)O)c1ccc(Cl)cc1 (stereo not given) [Saclofen] | -0.0138 |
| Oc1ccc2c3c1O[C@H]1c4[nH]c5ccccc5c4C[C@@]4(O)[C@@H](C2)N(CC2CC2)CC[C@]314 [Naltrindole hydrochloride] | 0.551 |
| Fc1ccc(C(OCCN2CCN(C/C=C/c3ccccc3)CC2)c2ccc(F)cc2)cc1 | 0.995 |
| O=C1CCCN1CC#CCN1CCCC1 [Oxotremorine sesquifumarate] | 0.192 |
| CN1C[C@H](CNC(=O)OCc2ccccc2)C[C@@H]2c3cccc4c3c(cn4C)C[C@H]21 [Metergoline] | 0.408 |
| CN1[C@@H]2CC[C@H]1C[C@@H](OC(=O)c1cc(Cl)cc(Cl)c1)C2 | 0.686 |
| CCCN[C@@H]1CCc2c(OC)cccc2[C@@H]1C [(+)-AJ 76 hydrochloride] | 0.353 |
| Cc1[nH]c2ccc(O)cc2c1CCN [2-Methyl-5-hydroxytryptamine hydrochloride] | 0.337 |
| CC(N)Cc1cnc[nH]1 (stereo not given) | 0.293 |
| O=C(Cc1ccc(Cl)c(Cl)c1)N1CCCCC1CN1CCCC1 (stereo not given) | 0.493 |
| Cc1ccc(C[N+](C)(C)C)o1 [5-Methylfurmethiodide] | 0.316 |
| COC(=O)[C@@H](N)CCCNC(=N)N[N+](=O)[O-] [L-NAME hydrochloride] | 0.657 |
| Cc1onc(O)c1C[C@H](N)C(=O)O | 0.29 |
| CC(C)C[C@H]1C(=O)N2CCC[C@H]2[C@]2(O)O[C@](NC(=O)[C@@H]3C=C4c5cccc6[nH]c(Br)c(c56)C[C@H]4N(C)C3)(C(C)C)C(=O)N12 [Bromocriptine mesylate] | 0.623 |
| NCCc1c[nH]c2ccc(C(N)=O)cc12 [5-Carboxamidotryptamine maleate] | 0.571 |

| SMILES | LC3 puncta (log2) |
| --- | --- |
| CCCCCCC[n+]1ccc(-c2cc[n+](CCCCCCC)cc2)cc1 [DHBP dibromide] | 0.343 |
| c1ccc(C2CNCc3ccccc32)cc1 (stereo not given) [4-Phenyl-1,2,3,4-tetrahydroisoquinoline hydrochloride] | 0.39 |
| S=C(NC1CCCCC1)N1CCC(c2cnc[nH]2)CC1 [Thioperamide] | 0.48 |
| CCCN(CCC)C1CCc2cccc(O)c2C1 (stereo not given) [8-Hydroxy-DPAT hydrobromide] | 0.325 |
| CN(C(=O)Cc1ccc(Cl)c(Cl)c1)[C@H](CN1CCCC1)c1ccccc1 [ICI 199,441 hydrochloride] | 0.486 |
| CC(CN)CC(=O)O (stereo not given) [3-Methyl-GABA] | 0.425 |
| c1ccc2c(c1)[I+]c1ccccc1-2 [Diphenyleneiodonium chloride] | 0.545 |
| CCCN(C/C=C/I)C1CCc2ccc(O)cc2C1 (stereo not given) [7-Hydroxy-PIPAT maleate] | 0.264 |
| C[C@H](N)Cc1cnc[nH]1 | 0.58 |
| Cn1cnc(CCN)c1 [N?-Methylhistamine dihydrochloride] | 0.559 |
| CC(=O)N1CC[N+](C)(C)CC1 [4-Acetyl-1,1-dimethylpiperazinium iodide] | 0.151 |
| C(=C\c1ccccc1)/CN1CCN(CCOC(c2ccccc2)c2ccccc2)CC1 | 0.791 |
| CS(=O)(=O)Nc1ccc(Cc2noc(-c3ccc4[nH]cc(CCN)c4c3)n2)cc1 | 0.382 |
| CC[N+](CC)(CCCNC1=CC(=O)C(NCCC[N+](CC)(CC)Cc2ccccc2)=CC1=O)Cc1ccccc1 [Benzoquinonium dibromide] | 0.386 |
| CN(C(=O)Cc1ccccc1)C(CN1CCCC1)c1ccccc1 (stereo not given) [N-MPPP Hydrochloride] | 0.566 |
| C=C(C)[C@H]1CN[C@H](C(=O)O)[C@H]1CC(=O)O [Kainic acid] | 0.23 |
| Cc1nc(N)sc1CCN [Amthamine dihydrobromide] | 0.697 |
| Clc1cccc(SC2CCNCC2)n1 [Anpirtoline hydrochloride] | 0.148 |
| N=C(NCc1ccc(Cl)cc1)SCCCc1c[nH]cn1 [Clobenpropit dihydrobromide] | 0.922 |
| S=C=Nc1cccc(C2(N3CCCCC3)CCCCC2)c1 [Metaphit] | 0.576 |
